Records with an inconclusive call do not appear. The source made the active and inactive calls. Calls come from the whole dose curve; as a rule, active = well fitted curve in the direction sought with a large enough effect; inconclusive = small, poorly fitted or top-dose-only effect, or another doubt; inactive = no such curve, though single readings can be large; an effect the other way counts as inactive or inconclusive. Non-standard residues stand in square brackets, D forms with d. Residues, ends and D or L forms follow the SMILES beside them.
Legend:
[1] = BET inhibitor-based combinations targeting novel dependencies in MECOM-rearranged (r) AML: SET-2 cell line (AID 2202231); conditions: SET-2 AML cells viability, CellTiter-Glo luminescence, 48 h; viability: hits give low values, concentration not given here; note: nearly all actives have a fitted effect of over 35% in size;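 for viability: plate controls were DMSO treated cells for no effect and wells without cells for full effect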
Procedure, shortened: (§1)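 Cells were plated at 500 per well and exposed to an 11-point dose series of each drug for 48 hr. Viability was measured by CellTiter-Glo luminescence, normalized to DMSO and empty-well controls, and summarized as AUC and per-cell-line Z-AUC.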

[2] = BET inhibitor-based combinations targeting novel dependencies in MECOM-rearranged (r) AML: MV-4-11 cell line (AID 2202233); note: nearly all actives have a fitted effect of over 45% in size
Procedure, shortened: (§2)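 Activity is given as area under the curve and as Z-AUC, mean-centred within each cell line. It comes from 11-point dose curves normalized to DMSO and empty wells. CellTiter-Glo luminescence was read after 48 hr drug exposure of 500 cells/well.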

[3] = BET inhibitor-based combinations targeting novel dependencies in MECOM-rearranged (r) AML: HNT-34 cell line (AID 2202234); note: nearly all actives have a fitted effect of over 35% in size
Procedure, shortened: as §2

[4] = BET inhibitor-based combinations targeting novel dependencies in MECOM-rearranged (r) AML: UCSD-AML1 cell line (AID 2202235); note: nearly all actives have a fitted effect of over 40% in size
Procedure, shortened: as §2

[5] = BET inhibitor-based combinations targeting novel dependencies in MECOM-rearranged (r) AML: AML-191 cell line (AID 2202236; note: nearly all actives have a fitted effect of over 35% in size)
Procedure, shortened: as §1

[6] = BET inhibitor-based combinations targeting novel dependencies in MECOM-rearranged (r) AML: AML-194 cell line (AID 2202237; note: nearly all actives have a fitted effect of over 40% in size)
Procedure, shortened: as §1
Potency is the fitted concentration of half-maximal effect.

CC1(N)CCN(c2cccnc2NC(=O)c2nc(-c3ncccc3C(F)(F)F)cnc2N)CC1
active: Potency [2] 7.42 µM | Potency [3] 18.6 µM
inactive: viability [1] 101%

Cc1ccc(C(=O)OCc2ccc([C@@H](CN)C(=O)Nc3ccc4cnccc4c3)cc2)c(C)c1
active: Potency [1] 14.4 µM | Potency [2] 3.23 µM | Potency [3] 5.12 µM | Potency [4] 14.4 µM | Potency [5] 9.1 µM | Potency [6] 8.11 µM

O=C(/C=C/c1ccc(CN(CCO)CCc2c[nH]c3ccccc23)cc1)NO
active: Potency [1] 0.166 µM | Potency [2] 0.0934 µM | Potency [3] 0.148 µM | Potency [4] 0.132 µM | Potency [5] 0.148 µM | Potency [6] 0.332 µM

CCOC(=O)CCNc1cc(N2CCc3ccccc3CC2)nc(-c2ccccn2)n1
active: Potency [1] 3.72 µM | Potency [2] 8.33 µM | Potency [3] 2.35 µM | Potency [4] 3.32 µM | Potency [5] 2.95 µM | Potency [6] 2.95 µM

CN(C)C/C=C/C(=O)Nc1ccc(C(=O)N2CCC[C@@H](Nc3ncc(Cl)c(-c4c[nH]c5ccccc45)n3)C2)cc1
active: Potency [1] 5.9 µM | Potency [2] 0.235 µM | Potency [3] 0.235 µM | Potency [4] 0.468 µM | Potency [5] 2.35 µM | Potency [6] 1.66 µM

CNC1CCCN(c2c(F)cc3c(=O)c(C(=O)O)cn(C4CC4)c3c2OC)C1 (configuration not stated)
inactive: viability [1] 112% | Potency [2] | Potency [3] | Potency [4] | Potency [5] | Potency [6]

CN(C(=O)c1c(O)c2ccccc2n(C)c1=O)c1ccccc1
inactive: viability [1] 76.1% | Potency [2] | Potency [3] | Potency [4] | Potency [5] | Potency [6]

Cn1c(NCCN(CCO)CCCc2ccc([N+](=O)[O-])cc2)cc(=O)n(C)c1=O
inactive: viability [1] 114% | Potency [2] | Potency [3] | Potency [4] | Potency [5] | Potency [6]

CC(C)(C(=O)NCC(F)(F)C(F)(F)F)C(=O)N[C@@H]1C(=O)Nc2ccccc2-c2ccccc21
inactive: viability [1] 105% | Potency [2] | Potency [3] | Potency [4] | Potency [5] | Potency [6]

CN(C)Cc1cccc(N=C(c2ccccc2)c2c(O)[nH]c3cc(C(=O)N(C)C)ccc23)c1
active: Potency [1] 20.9 µM | Potency [2] 6.61 µM | Potency [3] 14.8 µM

O=c1cc(N2CCOCC2)oc2c(-c3ccc4c(c3)OCCO4)csc12
active: Potency [1] 3.32 µM | Potency [2] 2.09 µM | Potency [3] 5.25 µM | Potency [4] 3.32 µM | Potency [5] 5.25 µM

C=C1C(=CC=C2CCC[C@]3(C)[C@@H]([C@H](C)C=C[C@H](C)C(C)C)CC[C@@H]23)C[C@@H](O)C[C@@H]1O
inactive: Potency [4]
active: Potency [1] 23.5 µM | Potency [2] 16.6 µM | Potency [3] 18.6 µM | Potency [5] 23.5 µM

CC(C)C[C@@H]1NC(=O)[C@@H](C(C)C)NC(=O)[C@@H]2CCCN2C(=O)[C@@H](CC(=O)O)NC(=O)[C@@H](Cc2c[nH]c3ccccc23)NC1=O (cyclo(L[dW][dD]P[dV]))
inactive: viability [1] 110% | Potency [2] | Potency [3] | Potency [4] | Potency [5] | Potency [6]

Cc1ncsc1-c1ccc([C@H](C)NC(=O)[C@@H]2C[C@@H](O)CN2C(=O)[C@@H](NC(=O)COCCCOCCNC(=O)C[C@@H]2N=C(c3ccc(Cl)cc3)c3c(sc(C)c3C)-n3c(C)nnc32)C(C)(C)C)cc1
active: Potency [1] 3.72 µM | Potency [2] 0.0047 µM | Potency [3] 0.0295 µM | Potency [4] 0.0833 µM | Potency [5] 0.209 µM | Potency [6] 0.186 µM

C=CC(=O)Nc1cccc(C)c1Nc1ncc2cc(-c3c(Cl)c(OC)cc(OC)c3Cl)ccc2n1
active: Potency [1] 14.8 µM | Potency [2] 4.17 µM | Potency [3] 8.33 µM | Potency [4] 5.25 µM | Potency [5] 13.2 µM | Potency [6] 11.8 µM

CS(=O)(=O)c1ccc(-c2cnc(NCc3ccco3)n3cnnc23)cc1
inactive: viability [1] 108% | Potency [2] | Potency [3] | Potency [4] | Potency [5]

O=C(NO)c1ccc(C2=Nc3ccccc3Oc3ccccc32)cc1
active: Potency [1] 2.95 µM | Potency [2] 1.86 µM | Potency [3] 3.72 µM | Potency [4] 4.17 µM | Potency [5] 3.32 µM | Potency [6] 4.68 µM

Cc1ccc(-c2ncn(-c3ccc(Nc4nccc(-c5cccc(N6CCOCC6)c5)n4)cc3)n2)cn1
active: Potency [1] 3.72 µM | Potency [2] 2.35 µM | Potency [3] 2.95 µM | Potency [4] 2.35 µM | Potency [5] 2.35 µM | Potency [6] 2.95 µM

COc1cccc2c1C(=O)c1c(O)c3c(c(O)c1C2=O)C[C@@](O)(/C(CO)=N/NC(=O)CCCCCN1C(=O)C=CC1=O)C[C@@H]3O[C@H]1C[C@H](N)[C@H](O)[C@H](C)O1
active: Potency [1] 2.95 µM | Potency [2] 0.186 µM | Potency [3] 0.934 µM | Potency [4] 0.525 µM | Potency [5] 1.05 µM | Potency [6] 0.934 µM

C=C1C(=O)O[C@H]2C[C@H](C)C(/C=C/C(C)=O)=CC[C@H]12
active: Potency [1] 4.68 µM | Potency [2] 1.86 µM | Potency [3] 3.32 µM | Potency [4] 2.09 µM | Potency [5] 2.35 µM

COc1cc(C(=O)O)ccc1NC(=O)[C@@H]1N[C@@H](CC(C)(C)C)[C@](C#N)(c2ccc(Cl)cc2F)[C@H]1c1cccc(Cl)c1F
active: Potency [2] 0.132 µM | Potency [3] 0.132 µM | Potency [4] 0.468 µM | Potency [5] 0.742 µM | Potency [6] 0.833 µM
inactive: viability [1] 112%

CCOc1cc(/C=C2/C(=O)N(c3ccccc3)N=C2C)cc(Cl)c1OCC(=O)OC
inactive: viability [1] 103% | Potency [3] | Potency [4] | Potency [5] | Potency [6]
active: Potency [2] 20.9 µM

Nc1nc2cc(-c3ccc4ncc(C(=O)N5CCOCC5)n4c3)ccc2o1
inactive: viability [1] 99.4%
active: Potency [2] 16.6 µM | Potency [3] 16.6 µM | Potency [4] 8.33 µM

Cn1cc(-c2nc(N[C@@H]3CCCC[C@@H]3N)c(F)c3c2C(=O)NC3)cn1
active: Potency [2] 0.148 µM | Potency [3] 2.35 µM
inactive: viability [1] 112%

Cc1noc(C)c1-c1ccc(-c2cc(C(N)=O)c(NC(N)=O)s2)c(O[C@H]2CCNC2)c1
inactive: viability [1] 123% | Potency [2] | Potency [3] | Potency [4] | Potency [5] | Potency [6]

NC(=O)c1nc(F)c[nH]c1=O
inactive: viability [1] 119% | Potency [2] | Potency [3] | Potency [4] | Potency [5] | Potency [6]

CO[C@@H]1[C@@H](O)[C@H](O)[C@@H](n2c3c(Cl)cccc3c3c4c(c5c6cccc(Cl)c6[nH]c5c32)C(=O)NC4=O)O[C@H]1CO
active: Potency [1] 1.32 µM | Potency [2] 0.934 µM | Potency [3] 0.59 µM | Potency [4] 1.05 µM | Potency [5] 2.35 µM | Potency [6] 1.32 µM

Cn1c(-c2ccccc2C(F)(F)F)nnc1C12CCC(c3noc(C4CC(F)(F)C4)n3)(CC1)CC2
inactive: viability [1] 105% | Potency [3] | Potency [4] | Potency [5] | Potency [6]
active: Potency [2] 16.6 µM

N=C(N)c1ccc2nc(-c3cc(CC(=O)N[C@@H](CC(=O)O)C(=O)O)cc(-c4cc(S(N)(=O)=O)ccc4O)c3O)[nH]c2c1
inactive: viability [1] 117% | Potency [2] | Potency [3] | Potency [4] | Potency [5] | Potency [6]

Nc1nc(=S)c2[nH]cnc2[nH]1
active: Potency [1] 0.742 µM | Potency [2] 0.296 µM | Potency [3] 3.32 µM | Potency [4] 2.95 µM | Potency [5] 0.833 µM

CC(C)[C@H]1C(=O)N[C@@H](CCCN=C(N)N)C(=O)NCC(=O)N[C@@H](CC(=O)O)C(=O)N[C@H](Cc2ccccc2)C(=O)N1C
inactive: viability [1] 124% | Potency [2] | Potency [3] | Potency [4] | Potency [5] | Potency [6]

COc1cc(Nc2cnc(C#N)c(O[C@H](C)CN(C)C)n2)ncc1-c1cnn(C)c1
active: Potency [1] 3.72 µM | Potency [2] 0.742 µM | Potency [3] 2.95 µM | Potency [4] 1.86 µM | Potency [5] 1.86 µM

CCN(C)S(=O)(=O)Nc1ccc(F)c(C(=O)c2c[nH]c3ncc(-c4cnc(C5CC5)nc4)cc23)c1F
active: Potency [1] 18.6 µM | Potency [2] 23.5 µM | Potency [3] 4.17 µM | Potency [4] 20.9 µM | Potency [5] 16.6 µM

COc1nc(OCc2cccc(-c3ccccc3)c2C)ccc1CNCCNC(C)=O
active: Potency [1] 26.3 µM | Potency [2] 16.6 µM | Potency [3] 26.3 µM | Potency [4] 20.9 µM | Potency [5] 18.6 µM | Potency [6] 26.3 µM

Nc1nccc2c1ncn2[C@@H]1C=C(CO)[C@@H](O)[C@H]1O
active: Potency [1] 0.525 µM | Potency [2] 0.166 µM | Potency [3] 0.833 µM

CC(C)(C)NC(=O)c1cncn1C1CCN(c2ccc(-c3nnc(C(F)(F)F)o3)cn2)CC1
active: Potency [1] 16.6 µM | Potency [2] 5.25 µM | Potency [3] 4.68 µM

N#Cc1ccc(N(Cc2ccc(Br)cc2)n2cnnc2)cc1
active: Potency [2] 20.9 µM | Potency [3] 16.6 µM
inactive: viability [1] 93.5% | Potency [4] | Potency [5] | Potency [6]

N=C1CCCN1Cc1[nH]c(=O)[nH]c(=O)c1Cl
inactive: viability [1] 111% | Potency [2] | Potency [3] | Potency [4] | Potency [5] | Potency [6]

CN[C@@H](C)C(=O)N[C@H](C(=O)N1CCC[C@H]1c1nc(C(=O)c2ccc(F)cc2)cs1)C1CCCCC1
active: Potency [1] 16.6 µM | Potency [2] 16.6 µM | Potency [4] 20.9 µM
